Structures are written as SMILES. About 300 (0.091%) of roughly 330,000 compounds were called active. Not shown: some 4% with an inconclusive outcome. The entries come from a sample that favours actives as a whole. A call without a number means that no potency is given here. Unmarked numbers belong to inactive results. Calls follow the shape of the dose curve; as a rule, active = well fitted inhibition curve with a large enough effect; inconclusive = small, poorly fitted or top-dose-only effect, or effect the other way, or another doubt; inactive = no such curve, though single readings can be large or run the other way.
Potency is read from the fitted curve at half-maximal effect.

This test concerns the target Lysosomal acid glucosylceramidase (Homo sapiens) (UniProt P04062). In words: qHTS Assay for Inhibitors and Activators of N370S glucocerebrosidase as a Potential Chaperone Treatment of Gaucher Disease. To be noted: N370S GC spleen homogenate, 4MU-glucoside fluorescence; series mostly up to 59.4 µM.
With `CC1(C)OC2CC3C4CCC5=CC(=O)CCC5(C)C4(F)C(O)CC3(C)[C@]2(C(=O)CCl)O1` (stereo partly specified), the activity change, negative = inhibition result is “inactive”.

As for `O=C(CCNC(=O)c1ccc([N+](=O)[O-])cc1)NC1CCCCC1`, the activity change, negative = inhibition entry is “inactive”.

On to `Cc1ccc(C(CC(=O)O)NC(=O)c2ccc(S(=O)(=O)N3CCCC3)cc2)cc1` (stereo unspecified), for which the activity change, negative = inhibition entry was “inactive”.

For the compound `COc1ccccc1C(=O)Nc1ccc(C)c(S(=O)(=O)N2CCCCC2)c1`, the activity change, negative = inhibition entry is “inactive”. The same measure, in the same setting: the same measure for `COc1cccc(CC(=O)N2CCc3nc(COc4ccccc4)c4c(c3C2)CO[C@@H](C)C4)c1`: 3.29% [at 12.8 µM]; for `COc1ccc(CC(N)C(=O)NC2C(O)[C@H](n3cnc4c(N(C)C)ncnc43)O[C@@H]2CO)cc1` (stereo partly specified): “inactive”. On to `Oc1ccc(N=Cc2c(O)ccc3ccccc23)cc1`, for which the Potency is 12.6 µM (active). As for `CC(C)C(NS(=O)(=O)c1ccc(-c2ccc(Br)cc2)cc1)C(=O)O` (stereo unspecified), the activity change, negative = inhibition entry was “inactive”. Same read-out and setting: for `Cc1cc(N(C)C)nc(Cl)n1` the value was “inactive”; for `O=C(NCc1ccccn1)[C@]1(C(F)(F)F)C[C@H](CCc2ccccc2)CCCO1`, “inactive”; for `Fc1ccc(Cl)cc1-c1nc(Nc2ccncc2)c2nccnc2n1`, “inactive”. As for `COc1cccc(NC(=O)CN(C)C(=O)/C=C/c2cn(-c3ccccc3)nc2-c2cccs2)c1`, the activity change, negative = inhibition entry was “inactive”. As to `O=C(CCNS(=O)(=O)c1ccccc1)NCCCc1ccccc1`, the activity change, negative = inhibition entry is “inactive”. Still for that read-out and setting: for `COc1ccccc1-c1nc(NCCNC(C)=O)c2ccccc2n1` the value was “inactive”; for `CNC(=O)C1CC(=O)N(c2ccc(OCC(=O)Nc3ccccc3C)cc2)C1` (stereo unspecified), “inactive”.

For `CCN(CC)CCCCn1c(-c2ccccc2)nc2c(N3CCOCC3)nc(C)nc21`, the activity change, negative = inhibition entry was “inactive”. As to `CC(=O)N1[C@H](C)C=C[C@]1(Cc1ccccc1)C(=O)NCc1ccccn1`, the activity change, negative = inhibition entry was “inactive”. On to `BrC1C(Br)C(Br)C(Br)C(Br)C1Br` (stereo unspecified), for which the activity change, negative = inhibition entry is “inactive”. Turning to `CCN(c1ccccc1)S(=O)(=O)c1cc(C(=O)NCc2ccccn2)ccc1C`, the activity change, negative = inhibition result was “inactive”.

As to `CCCCn1c(N)c(N(CCC(C)C)C(=O)COC(=O)c2ccc(CC)cc2)c(=O)[nH]c1=O`, the activity change, negative = inhibition result was “inactive”. Consider `N#Cc1cc2[nH]c(=O)c(=O)[nH]c2cc1[N+](=O)[O-]`, for which the Potency was 22.4 µM (active). In the case of `Cc1ccc(NC(=O)Cn2c(C)csc2=O)cc1`, the activity change, negative = inhibition result was “inactive”. With `CCC(=O)c1ccc(OCC(=O)N(CC)CC2COc3ccccc3O2)cc1` (stereo unspecified), the activity change, negative = inhibition result was “inactive”. On the same count and under the same terms, the same measure for `Cc1ccc(C(=O)NCCN2CCOCC2)cc1C`: “inactive”. As for `OC[C@H]1O[C@@H](n2cnc3c(NC4CCCC4)ncnc32)[C@H](O)[C@H]1O`, the activity change, negative = inhibition result was “inactive”. As to `CC1CCN(C(=O)COC(=O)CCC(=O)c2cccs2)CC1`, the activity change, negative = inhibition result is “inactive”. On the same count and under the same terms, the same measure for `O=C(CSc1nnc(COc2ccc(Cl)cc2)n1Cc1ccco1)N1CCNC1=O`: “inactive”; for `CC(C)(C)c1ccc(S(=O)(=O)N2CCN(C(=O)c3ccc4c(c3)C(=O)N(Cc3ccncc3)C4=O)CC2)cc1`: “inactive”. In the case of `CC1Cc2ccccc2N1S(=O)(=O)c1cccc(C(=O)NCC(c2ccco2)N2CCCC2)c1` (stereo unspecified), the activity change, negative = inhibition entry is “inactive”. Turning to `CC(C)[C@@H](CC(=O)N[C@@H]1CCNC[C@H]1C(=O)N[C@H](CC(=O)N[C@@H](CCC(=O)O)CC(=O)O)Cc1ccccc1)NC(=O)C[C@H](CO)NC(=O)[C@@H]1CNCC[C@H]1N`, the activity change, negative = inhibition result is “inactive”. On the same count and under the same terms, the same measure for `O=C(CN1CCCCC1)NC(=O)Nc1ccccc1F`: “inactive”; for `COc1ccccc1CNS(=O)(=O)c1cc(C(=O)NCc2ccccn2)c(Cl)cc1Cl`: “inactive”. Consider `C1CCC2OC2C1` (stereo unspecified), for which the activity change, negative = inhibition entry was “inactive”. For `Cc1nc(-c2ccc(F)cc2)c(CC(=O)N(C)CC(=O)Nc2c(C)cccc2C)s1`, the activity change, negative = inhibition result is “inactive”. The same measure, in the same setting: for `CCCN1CCC(=O)N(C(CSc2ccc(C)cc2)Cc2ccccc2)CC1` (stereo unspecified) the value was “inactive”; for `COc1ccc2c(c1)O[C@@H](c1ccc3c(c1)OCO3)[C@H](OC(=O)NCCc1ccc(OC)c(OC)c1)C2=O`, “inactive”. For the compound `COc1ccc(-c2nc(-c3ccccc3)oc2Nc2ccc3ccccc3c2)cc1`, the activity change, negative = inhibition entry is “inactive”. The same measure, in the same setting: for `CC(Nc1oc(-c2ccccc2)nc1-c1ccccc1)c1ccccc1` (stereo unspecified) the value was “inactive”; for `CN(CC(=O)NCCc1ccc(F)cc1)CC(=O)Nc1ccc(F)c(F)c1F`, “inactive”; for `C[C@@H]1O[C@@H](O[C@@H]2[C@@H](O)[C@H](OCCc3ccc(O)c(O)c3)O[C@H](CO[C@@H]3O[C@H](CO)[C@@H](O)[C@H](O)[C@H]3O)[C@H]2OC(=O)/C=C/c2ccc(O)c(O)c2)[C@H](O)[C@H](O)[C@H]1O`, “inactive”. As for `COC(=O)C1(Cc2ccccc2)C=C2C(=C(C)C(=O)C2C)CN1` (stereo unspecified), the activity change, negative = inhibition entry is “inactive”. Same read-out and setting: the same measure for `COc1cc2c(cc1OC)CN(C(C)C(=O)Nc1cccc(S(=O)(=O)N3CCOCC3)c1)CC2` (stereo unspecified): “inactive”; for `Cc1ccc(SCC(CC(C)C)N2CCN(CCc3ccccc3)CCC2=O)cc1` (stereo unspecified): “inactive”.

On to `Cc1cc(N)n2nc(-c3ccc(C(C)(C)C)cc3)cc2n1`, for which the Potency is 10 µM (active). On to `O=C(CSc1nnc(CN2CCCC2)n1-c1ccc(F)cc1)c1ccc2c(c1)OCO2`, for which the activity change, negative = inhibition result was “inactive”.

For the compound `CC1(C(=O)OCC(=O)Nc2ncc(Cl)cc2Cl)CC1(Cl)Cl` (stereo unspecified), the activity change, negative = inhibition result was “inactive”. The same measure, in the same setting: for `C=CCC1CCC(=O)N2CCCC12` (stereo unspecified) the value was “inactive”. Still for that read-out and setting: the same measure for `O=S(=O)(NC1CCN(S(=O)(=O)c2ccc3c(c2)OCCO3)CC1)c1c(F)cccc1F`: “inactive”; for `CC(C)(O/N=C(\C(=O)N[C@@H]1C(=O)N2C(C(=O)[O-])=C(C[n+]3ccccc3)CS[C@@H]12)c1csc(N)n1)C(=O)O`: “inactive”; for `Cn1c2cc(B(O)O)sc2c2cnn(Cc3ccccc3F)c(=O)c21`: “inactive”.

`COC(=O)C(CC(C)C)NS(=O)(=O)c1cc(Br)ccc1Br` (stereo unspecified): the activity change, negative = inhibition result is “inactive”. For `CNC(=O)[C@]1(C(F)(F)F)C[C@H](CCc2ccccc2)CCCO1`, the activity change, negative = inhibition result was “inactive”. In the case of `Cc1cccc(CNc2ccnc(-c3cccnc3)n2)c1`, the activity change, negative = inhibition entry is “inactive”. Take `Cc1csc(NC(=O)C2CCN(S(=O)(=O)c3ccccc3)CC2)n1`: the activity change, negative = inhibition entry was “inactive”. Same read-out and setting: the same measure for `Cc1cc(C)cc(NC(=O)C(c2ccccc2)N2CCN(CC(=O)N3CCCC3)CC2)c1` (stereo unspecified): “inactive”; for `CCCCC/C=C\C[C@H](O)/C=C/C=C/C=C/[C@@H](O)CCCC(=O)O`: “inactive”. With `C=CCN1C(=O)c2ccc(C(=O)N3CCC(C(=O)OCC)CC3)cc2C1=O`, the activity change, negative = inhibition entry is “inactive”. On the same count and under the same terms, for `C=C(C)C(=O)c1ccc(F)cc1` the value was “inactive”.

As to `CCOC(=O)Cn1c(=O)sc2cccc(Cl)c21`, the activity change, negative = inhibition result is “inactive”. On the same count and under the same terms, for `NCCC(=O)c1ccccc1N` the value was “inactive”; for `COCCNc1nc(-c2ccccc2)nc2c1oc1ccccc12`, “inactive”.

On to `O=C(COC(=O)c1ccccc1Cl)NC1CCCCCCC1`, for which the activity change, negative = inhibition entry is “inactive”. The same measure, in the same setting: for `Cc1[nH]c(C)c(S(=O)(=O)N2CCN(c3cccc(C(F)(F)F)c3)CC2)c1C(=O)N1CCCC1` the value was “inactive”. Turning to `C=C1/C(=C\C=C2\CCCC3(C)C2CCC3C(C)/C=C/C(O)C2CC2)CC(O)CC1O` (stereo unspecified), the activity change, negative = inhibition result is “inactive”.

Take `COC(=O)[C@H]1C[C@@H]1[C@H](NC(=O)Oc1ccc(F)cc1)c1ccccc1`: the activity change, negative = inhibition entry is “inactive”. The same measure, in the same setting: for `CC(C)C[C@H](NC(=O)[C@H](O)[C@H](N)Cc1ccccc1)C(=O)O` the value was “inactive”. On the same count and under the same terms, for `COc1ccc(C2/C=C\CN(Cc3ccco3)C(C)C(=O)N2Cc2ccc(F)cc2)cc1` (stereo unspecified) the value was “inactive”; for `CN(C)CCCNC(=S)NCc1ccc(Cl)cc1`, “inactive”; for `COc1cc(C(c2c(NC(=O)c3ccco3)sc(C)c2C)N2CCOCC2)cc(OC)c1OC` (stereo unspecified), “inactive”. Turning to `C=CCC(C)(O)c1ccco1` (stereo unspecified), the activity change, negative = inhibition result is “inactive”. In the case of `Cc1cccc(N2CCN(C(=O)c3cccc(S(=O)(=O)N4CCc5ccccc5C4)c3)CC2C)c1` (stereo unspecified), the activity change, negative = inhibition result is “inactive”.

As for `CN(CC(=O)NC(=O)Nc1ccccc1F)Cc1ccccc1`, the activity change, negative = inhibition entry is “inactive”.

Regarding `CCCCNc1nc(C)nc2c1nc(-c1ccccc1)n2CCCCN(CC)CC`, the activity change, negative = inhibition result was “inactive”. Turning to `COc1ccc(C2C(C#N)=C(/N=C/N3CCOCC3)OC3=C2C(=O)CC(C)(C)C3)cc1OC` (stereo unspecified), the activity change, negative = inhibition result was “inactive”. Still for that read-out and setting: the same measure for `CCC1=Nc2cc(C(=O)NCCCN3CCOCC3)ccc2Sc2ccc(Br)cc21`: “inactive”; for `COc1ccc(CCNC(=O)COC(=O)Cc2cccc(F)c2)cc1`: “inactive”; for `O=C(CN1CCCCC1)Nc1ccccc1C(=O)NC1CC1`: “inactive”.

On to `CC(C)(Oc1ccc(Cl)cc1)C(=O)OCC(=O)NCCc1ccc(S(N)(=O)=O)cc1`, for which the activity change, negative = inhibition result is “inactive”.

For `CCc1nnc(NC(=O)C2CCN(C(=O)c3ccccc3C)CC2)s1`, the activity change, negative = inhibition result was “inactive”. Still for that read-out and setting: for `CCOCCOC(=O)C(C)Oc1ccc(Oc2ncc(C(F)(F)F)cc2Cl)cc1` (stereo unspecified) the value was “inactive”. In the case of `O=S(O)S(=O)(=O)O`, the activity change, negative = inhibition entry was “inactive”.

Regarding `CCCCC(CC)CN` (stereo unspecified), the activity change, negative = inhibition result is “inactive”. In the case of `COC(=O)N1C(/C=C/C=C/c2ccc(OC)cc2)=Cc2ccccc2C1CC(C)=O` (stereo unspecified), the activity change, negative = inhibition was -10.4% [at 12.8 µM].

For `Cc1ccc(/C(=C/CN2CCCC2)c2ccccn2)cc1`, the activity change, negative = inhibition entry is “inactive”. Regarding `CC(OC(=O)Cc1ccc(F)cc1)C(=O)N1CCc2ccccc21` (stereo unspecified), the activity change, negative = inhibition result is “inactive”. In the case of `O=C(CN1CCN(C2CCS(=O)(=O)C2)CC1)N1N=C(c2ccc(Cl)cc2)CC1c1ccco1` (stereo unspecified), the activity change, negative = inhibition result was “inactive”.

Regarding `CCOc1ccc(N(CC(=O)Nc2ccccc2F)S(=O)(=O)c2c(C)[nH]c(=O)[nH]c2=O)cc1`, the Potency was 3.16 µM (active). In the case of `CC(C)c1cnc(NC(=O)Cc2ccccc2)s1`, the activity change, negative = inhibition entry was “inactive”.

Turning to `CCCC[C@H]1C(=O)N(c2ccccc2)N(c2ccc(O)cc2)C1=O`, the activity change, negative = inhibition entry is “inactive”.

With `Cc1ccccc1CN1C(=O)c2ccccc2Sc2ccc(C(=O)NCCCN3CCOCC3)cc21`, the Potency was 11.2 µM (active). With `Cc1cc(C)n2nc(C(=O)Nc3cccc(S(=O)(=O)N4CCOCC4)c3)nc2n1`, the activity change, negative = inhibition entry was “inactive”. For the compound `CCCC[C@@H]1C[C@H]1C(NC(=O)c1ccco1)c1ccc(C(=O)OC)cc1` (stereo partly specified), the activity change, negative = inhibition result was “inactive”.

Consider `CCOC(=O)C1=C(C)NC2=C(C(=O)CC(C)(C)C2)C1c1ccsc1` (stereo unspecified), for which the activity change, negative = inhibition entry was “inactive”. As to `Cc1cccc(N2CCN(S(=O)(=O)c3ccc(-c4cc(C)no4)s3)CC2C)c1` (stereo unspecified), the activity change, negative = inhibition result was “inactive”. Same read-out and setting: the same measure for `Cc1ccc(C)c(NC(=O)C(c2ccccc2)N2CCN(CC(=O)NC3CC3)CC2)c1` (stereo unspecified): “inactive”. The same measure, in the same setting: the same measure for `CCN(C(=O)COC(=O)CCOc1cccc(C)c1)c1c(N)n(Cc2ccccc2)c(=O)[nH]c1=O`: “inactive”.

(Values after PubChem BioAssay AID2101 (National Center for Advancing Translational Sciences (NCATS), 2009).)
